In the assay the test system is VDR:RXRa (NR concentration 270 nM, RXRa partner concentration 90 nM). Briefly: PBM binding z-score (relative to random genomic background probes); higher = stronger binding; sequences stand for … in GC…GCGATTGACAGCGTAGAATGAAGG
The method, then: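 Protein-binding microarray (Agilent 4x180K custom design, double-stranded 60-nt probes: 5' GC cap, 34-nt variable region, 24-nt constant primer region; full probe sequence given). Purified or IVT nuclear receptor:RXRα heterodimers (3:1 NR:RXRα, mostly 270:90 nM) or homodimers were incubated for 1 h in PBS with 2% milk and no ligand, then detected with Alexa488 antibodies. Fluorescence from o1-orientation probes (~5 replicates averaged) was converted to z-scores against 500 random hg19 background probes. Variable regions are seed direct-repeat (DR0–DR5) sites, all their single-nucleotide variants and half-site ablations.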
As for TGAATGAGGTTATTAGATCAGGGAACGTTGCAAA, the PBM binding z-score stood at 0.99.

For the sequence GGAACGGGGGCAAAGTTGATAGCATCTGTCGACG, the PBM binding z-score came to 3.25. GTACCAAGGTGAATAGGTCGGTGATGAGTAGGCG had a PBM binding z-score of 0.312. Consider CCTACTGGGCGAAAAAGGTCATTGATGCCGATAA, for which the PBM binding z-score stood at 4.21. With AATCGGAGGACAAAGGTCAGAGCTACGCCAGTGA the figure was 3.23; with TCTTGGAGATCAAAGGTTAAGAAAGCCGAAGCCT, 1.57; with CAAGCTAGGTCAAGGTCAAAGTCGGTTTGTGCCA, 5.24. CCTAGTTGGTCAGGAGGTGACACACCGGATATGA yielded a PBM binding z-score of 0.277. As to AATACAGGGTCACTAAGCCAGAGTAGGTACGAAT, the PBM binding z-score amounted to 4.02. CCAGACAGGTGAAAGGTTACTCAGTCTGGTACGC showed a PBM binding z-score of 2.35. TATACAGGGTCAAAGACCAGAGTACGAATGTCGA: the PBM binding z-score stood at 4.43.

Turning to CGTCCAAGGTCAATCCTAGGTCAGTGAAAGCATT, the PBM binding z-score was 4.96. For the sequence GCTATTAGTTGCAAGGGCAACCGAATGATTCTCG, the PBM binding z-score is 0.134. As for AGAATGAGGTTAGGATCAGGGAAACAGAATACAT, the PBM binding z-score was found to be 0.51.

As for CCGACTGGGGCAAGGTTACAATAACGCACAGCCA, the PBM binding z-score was 0.055.

For CGAACCAGGTCAGAACAGGACAGTGAAGGATGAT, the PBM binding z-score was found to be 1.44. Sequence ATCTCTAGGTAGAAGTTCAGTGAATCCCGAGGAT showed a PBM binding z-score of 0.473. With CCTATTAGTCGACCATAAGGGCAACCGAAGCTCG the figure was 0.145; with TCTGCTATGTCAGTTGGTCAGCTAACGAGCTGCC, -0.176. Regarding CTACCAAGGTGAGCAAGGTCGTTGATTACTATTC, the PBM binding z-score was 5.03. CTCGAAAGGTTGTGCTCAGGTGAGTATACCAAAC gave a PBM binding z-score of 0.214.

For the sequence AGAATGAGGGTACCAAAGATCAGGGAAACGCTTG, the PBM binding z-score came to 0.0257. The same measure for TCATATAGGTAAATGCTAGGTGAAAATCCGATCT: 0.793; for ACTATTATTTGAGACGAGGGCAACCGATAGGTTG: 1.1. In the case of CAAACTAGGTCACAGGTCAAAGTCGAGCCAACCA, the PBM binding z-score is 4.33. As to ACAGACAGGTGATGAATGTAACTCAGGCTATCAT, the PBM binding z-score is -0.0862. Turning to CGTCCAAGGTCAAGGTCAGTGAGAGAGACTCGAA, the PBM binding z-score is 4.84. As to CCTTACGGGTTACGAGGTTATAGCACGACGAGCG, the PBM binding z-score was 2.36. As for CCGAGTATGTTATGGGGCATTCAGGCAACGGTGA, the PBM binding z-score is -0.0094. The sequence CGTCAAAGTTCAACTACGGTAACGTAAAGCACGC had a PBM binding z-score of 4.19.

Regarding CGAACTAGGTCAAGGACAGTGAATCTCCGCACGC, the PBM binding z-score came out at 1.32. Turning to AGAACGAGGGCACGCTCAGTTGATAGCAGAGTAG, the PBM binding z-score amounted to 1.4. TGAATGAGGTTAAAGATCAGGAAACGTGGCGTCG registered a PBM binding z-score of 1.95.

As to TAGCCTAGGTCCTTGGGCCAGTATAGTACGCATC, the PBM binding z-score was -0.897. With AGAATGAGGTTATACATAGATCAGGGAAGAAAGT the figure was 1.5; with GCTAGCAGGCCATTCGGGTCACTCAATGACGGGC, 3.27; with ATCGAAAGGTCGTGAGGTGAGTATTCAGAAAGGC, 3.7. CCGACTGGGGCAAACGTTACCATACTCAGTACGA: the PBM binding z-score is -0.23.

Turning to TCGAGTACGTTACCAATGGGGCATTCAGCTTTCT, the PBM binding z-score came to 0.458. The sequence CTCGAAAGGTCGTGTTCAGGTGAGTATACCAAAC gave a PBM binding z-score of 3.35.

Source of the values: the supplement of paper PMC6555819.
